Experimental findings from PubChem BioAssay are described below.

SMILES strings stand for the structures. Values without a mark were called inactive. Inconclusive results are not listed. The source made the active and inactive calls. Unless noted, the rule behind the calls is not given here.

The remaining activity is the signal under treatment as a percentage of the control signal. By AC50 is commonly meant the midpoint of the concentration-response curve, whichever way the signal moves.

The first assay deals with Aerobactin synthetase IucA (Klebsiella pneumoniae). Briefly: inhibition of K. pneumoniae IucA enzyme – biochemical, Tocris library, absorbance (AID 1345561).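 Note: 100% = enzyme without compound and 0% = no enzyme.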 The following applies: purified IucA enzyme assay, absorbance (OD) read-out; stronger effect = lower value;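 tested at 8 µM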.
For the molecule `O=c1c(-c2ccc(O)cc2)coc2cc(O)ccc12`, the remaining activity was 111%.
The same measure, in the same setting: under `C[C@@]12C(=O)OC(=O)[C@]1(C)[C@H]1CC[C@@H]2O1` stands 119%; under `CCCC(=O)Nc1ncnc2c1ncn2[C@@H]1O[C@@H]2COP(=O)(O)O[C@H]2[C@H]1OC(=O)CCC`, 106%; under `CCN1CCCC1CNC(=O)c1cc(S(N)(=O)=O)ccc1OC` (centres undefined), 107%.
Same read-out and setting: under `CCOC(=O)C1=C(O)C(=O)N(Cc2ccccc2)C1` stands 101%; under `O=C(O)c1cc([N+](=O)[O-])ccc1NCCCc1ccccc1`, 93.2%.
Turning to `CC(CCc1ccc(O)cc1)NCCc1ccc(O)c(O)c1` (centres undefined), the remaining activity is 94.6%.
Still for that read-out and setting: the value for `NC(=O)c1cccc(N)c1` was 96.2%.

Tested on in the next assay: not listed separately
The experiment in a line: viability loss in pontine glioma line – cell-based, SU-DIPG-XVII, MIPE5.0, CellTiter-Glo, qHTS, dose response (AID 1347060; cut-off not given, nearly all actives have AC50 up to about 26 µM;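 for AC50: cells exposed to compound for 48 hours before viability readout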). The following applies: CellTiter-Glo ATP luminescence.
Take `C[C@@]12C(=O)OC(=O)[C@]1(C)[C@H]1CC[C@@H]2O1`: the AC50 is 2.63 µM (active).
As for `CCOC(=O)C1=C(O)C(=O)N(Cc2ccccc2)C1`, the molecule was called inactive.
As to `NC(=O)c1cccc(N)c1`, the molecule was called inactive.

Tested on in the next assay: not listed separately
The experiment in a line: viability loss in pontine glioma line – cell-based, SU-DIPG-XIII, MIPE4.0, CellTiter-Glo, qHTS, dose response (AID 1347061; cut-off not given, nearly all actives have AC50 up to about 37 µM;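 note: cells exposed to compound for 48 hours before readout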). The following applies: CellTiter-Glo ATP luminescence. (In ATP-based viability assays light output follows the ATP content of the culture.)
Consider `O=c1c(-c2ccc(O)cc2)coc2cc(O)ccc12`, for which the result was inactive.
Take `CCN1CCCC1CNC(=O)c1cc(S(N)(=O)=O)ccc1OC` (centres undefined): the call was inactive.
For `CC(CCc1ccc(O)cc1)NCCc1ccc(O)c(O)c1` (centres undefined), the result was inactive.

Tested on in the next assay: not listed separately
Briefly: viability loss in pontine glioma line – cell-based, JHH-DIPG-1, MIPE4.0, CellTiter-Glo, qHTS, dose response (AID 1347062; cut-off not given, nearly all actives have AC50 up to about 27 µM). The following applies: JHH-DIPG-1 viability, CellTiter-Glo ATP luminescence.
On to `O=c1c(-c2ccc(O)cc2)coc2cc(O)ccc12`, for which the molecule was called inactive.
Still for that read-out and setting: under `CCN1CCCC1CNC(=O)c1cc(S(N)(=O)=O)ccc1OC` (centres undefined) stands “inactive”; under `CCOC(=O)C1=C(O)C(=O)N(Cc2ccccc2)C1`, “inactive”; under `CC(CCc1ccc(O)cc1)NCCc1ccc(O)c(O)c1` (centres undefined), “inactive”.
Still for that read-out and setting: under `NC(=O)c1cccc(N)c1` stands “inactive”.

Tested on in another assay: not listed separately
The experiment in a line: viability loss in pontine glioma line – cell-based, SU-DIPG-IV, MIPE4.0, CellTiter-Glo, qHTS, dose response (AID 1347063; cut-off not given, nearly all actives have AC50 up to about 30 µM;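 note: compound exposure lasted 48 hours before the viability readout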). The following applies: CellTiter-Glo ATP luminescence.
With `O=c1c(-c2ccc(O)cc2)coc2cc(O)ccc12`, the outcome was inactive.
Still for that read-out and setting: under `CCOC(=O)C1=C(O)C(=O)N(Cc2ccccc2)C1` stands “inactive”.
Still for that read-out and setting: the value for `CC(CCc1ccc(O)cc1)NCCc1ccc(O)c(O)c1` (centres undefined) was “inactive”.
On the same count and under the same terms, under `NC(=O)c1cccc(N)c1` stands “inactive”.

Tested on in a further assay: not listed separately
The experiment in a line: viability loss in pontine glioma line – cell-based, SU-DIPG-XXV, MIPE5.0, CellTiter-Glo, qHTS, dose response (AID 1347065; cut-off not given, nearly all actives have AC50 up to about 26 µM;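 note: cells exposed to compound for 48 hours before ATP readout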). The following applies: CellTiter-Glo ATP luminescence.
Consider `C[C@@]12C(=O)OC(=O)[C@]1(C)[C@H]1CC[C@@H]2O1`, for which the AC50 is 1.86 µM (active).
As to `CCOC(=O)C1=C(O)C(=O)N(Cc2ccccc2)C1`, the call was inactive.
Same read-out and setting: under `NC(=O)c1cccc(N)c1` stands “inactive”.

Tested on in a further assay: not listed separately
The experiment in a line: growth inhibition of DIPG cells – cell-based, MIPE4.0 library, CellTiter-Glo luminescence, qHTS (AID 1347066; cut-off not given, nearly all actives have AC50 up to about 30 µM;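 note: cells exposed to compound for 48 hours before readout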). The following applies: SU-DIPG-VI viability, CellTiter-Glo ATP luminescence.
As for `O=c1c(-c2ccc(O)cc2)coc2cc(O)ccc12`, the molecule was called inactive.
Turning to `CCOC(=O)C1=C(O)C(=O)N(Cc2ccccc2)C1`, the result was inactive.
Still for that read-out and setting: the value for `NC(=O)c1cccc(N)c1` was “inactive”.
